Source: PubChem BioAssay AID1159580 (chemical genetic matrix, 2015)
Out of some 5,500 compounds screened, about 2,000 (36%) were called active. Roughly 18% stayed inconclusive and do not appear here. Rule as the data show it: active = normalized growth mostly below about 0.91 (no sharp cut-off); inconclusive = no clear call, values can overlap the other calls; inactive = mostly above about 0.92. Some of the results follow.

Experiment: chemical genetic growth profiling, strain panel (AID 1159580);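 also: tested at 20 µM; growth read once vehicle control cultures reached saturation at 30 °C; 1 = growth at the plate median or of vehicle wells; lower values mean less growth of the strain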
Details: S. cerevisiae deletion strains, growth OD

Measured: normalized growth

O=C(CCCN1CCN(c2ccccn2)CC1)c1ccc(F)cc1
inactive: locus YAL030W, strain snc1, hits give low values 0.989 | locus YBL061C, strain skt5, hits give low values 0.968 | locus YBR009C, strain hhf1, hits give low values 0.964 | locus YBR023C, strain chs3, hits give low values 0.969 | locus YBR171W, strain sec66, hits give low values 0.954 | locus YCL011C, strain gbp2, hits give low values 0.971 | locus YCL016C, strain dcc1, hits give low values 0.95 | locus YCL061C, strain MRC1, hits give low values 0.993 | locus YCL069W, strain vba3, hits give low values 0.977 | locus YCR088W, strain abp1, hits give low values 0.992 | locus YDL005C, strain med2, hits give low values 0.984 | locus YDL040C, strain nat1, hits give low values 0.984 | locus YDR001C, strain nth1, hits give low values 0.983 | locus YDR137W, strain rgp1, hits give low values 1 | locus YDR159W, strain sac3, hits give low values 0.996 | locus YDR297W, strain sur2, hits give low values 0.972 | locus YDR334W, strain swr1, hits give low values 0.968 | locus YDR335W, strain msn5, hits give low values 0.948 | locus YEL003W, strain gim4, hits give low values 0.933 | locus YEL037C, strain rad23, hits give low values 0.971 | locus YEL061C, strain CIN8 (second series), hits give low values 0.976 | locus YER015W, strain faa2, hits give low values 0.977 | locus YER016W, strain bim1, hits give low values 0.981 | locus YER111C, strain swi4, hits give low values 0.947 | locus YGL167C, strain pmr1, hits give low values 0.94 | locus YGL173C, strain kem1, hits give low values 0.927 | locus YGL227W, strain vid30, hits give low values 0.999 | locus YGL240W, strain doc1, hits give low values 0.966 | locus YGL253W, strain hxk2, hits give low values 0.946 | locus YHR027C, strain rpn1, hits give low values 0.974 | locus YHR030C, strain SLT2, hits give low values 1.04 | locus YHR079C, strain IRE1, hits give low values 1.04 | locus YJL092W, strain hpr5, hits give low values 0.984 | locus YJL095W, strain BCK1 (second series), hits give low values 0.968 | locus YJL095W, strain BCK1, hits give low values 0.982 | locus YJL115W, strain asf1, hits give low values 0.973 | locus YJL154C, strain vps35, hits give low values 0.993 | locus YJL164C, strain tpk1, hits give low values 0.932 | locus YJL166W, strain qcr8, hits give low values 0.949 | locus YJL187C, strain SWE1, hits give low values 0.967 | locus YJR066W, strain TOR1, hits give low values 0.972 | locus YKR026C, strain gcn3, hits give low values 0.988 | locus YKR091W, strain srl3, hits give low values 0.99 | locus YLL001W, strain dnm1, hits give low values 0.975 | locus YLL026W, hits give low values 0.987 | locus YLL041C, strain sdh2, hits give low values 0.984 | locus YLR027C, strain aat2, hits give low values 0.975 | locus YLR113W, strain HOG1, hits give low values 1.01 | locus YLR221C, strain rsa3, hits give low values 0.976 | locus YLR258W, strain gsy2, hits give low values 0.987 | locus YLR342W, strain FKS1, hits give low values 0.981 | locus YLR357W, strain rsc2, hits give low values 1.12 | locus YLR370C, strain arc18, hits give low values 0.95 | locus YLR384C, strain iki3, hits give low values 0.943 | locus YML120C, strain ndi1, hits give low values 0.961 | locus YMR058W, strain fet3, hits give low values 0.943 | locus YMR125W, strain sto1, hits give low values 0.981 | locus YMR129W, hits give low values 0.986 | locus YMR205C, strain PFK2, hits give low values 0.894 | locus YMR231W, strain pep5, hits give low values 0.973 | locus YNL183C, strain NPR1, hits give low values 0.977 | locus YNL209W, strain ssb2, hits give low values 0.962 | locus YNL322C, strain KRE1 (second series), hits give low values 1.02 | locus YNR049C, strain mso1, hits give low values 0.986 | locus YOR080W, strain dia2, hits give low values 0.998 | locus YOR083W, strain WHI5, hits give low values 0.948 | locus YOR106W, strain vam3, hits give low values 0.905 | locus YOR231W, strain MKK1, hits give low values 1.04 | locus YOR265W, strain rbl2, hits give low values 0.969 | locus YOR290C, strain snf2, hits give low values 0.894 | locus YPL078C, strain atp4, hits give low values 0.915 | locus YPL106C, strain sse1, hits give low values 1.1 | locus YPL240C, strain hsp82, hits give low values 0.985 | locus YPL256C, strain CLN2, hits give low values 1.1
active: locus YAL021C, strain ccr4, hits give low values 0.848 | locus YAL026C, strain drs2, hits give low values 0.0899 | locus YBR231C, strain swc5, hits give low values 0.855 | locus YBR279W, strain paf1, hits give low values 0.93 | locus YDR069C, strain doa4, hits give low values 0.858 | locus YDR195W, strain ref2 1.23 [resistant] | locus YDR392W, strain spt3, hits give low values 0.606 | locus YER155C, strain BEM2 (second series), hits give low values 0.436 | locus YFR010W, strain ubp6, hits give low values 0.868 | locus YHR013C, strain ard1, hits give low values 0.746 | locus YHR142W, strain chs7, hits give low values 0.87 | locus YJL129C, strain trk1, hits give low values 0.811 | locus YKL160W, strain elf1, hits give low values 0.9 | locus YLR262C, strain YPT6 (second series), hits give low values 0.821 | locus YLR320W, strain mms22, hits give low values 0.57 | locus YNL071W, strain lat1, hits give low values 0.781 | locus YNL248C, strain rpa49, hits give low values 0.876 | locus YOR001W, strain rrp6, hits give low values 0.789 | locus YOR070C, strain gyp1, hits give low values 0.392 | locus YOR270C, strain vph1, hits give low values 0.541 | locus YPL051W, strain arl3, hits give low values 0.905
